Experimental data taken from PubChem BioAssay AID652067 (The Scripps Research Institute Molecular Screening Center, 2013).
About 5,400 (1.5%) of roughly 370,000 compounds were called active.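 The calls were made as follows: active = activation above the mean of all tested compounds plus 3 SD (cut at about 5.5% in these data); inactive = the rest.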 The list comes from a sample in which actives are over-represented; it also holds similar structures and randomly drawn compounds.

System: DAF-12 nuclear receptor (Haemonchus contortus)
Test: H. contortus DAF-12 nuclear receptor activators, primary screen, cell-based, luminescence, HEK293, lit1-tk-luc reporter (AID 652067);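 also: 100% = response to 3 µM Δ7-dafachronic acid high control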
Settings: HEK293 hcDAF-12 lit1-tk-luc reporter, at 6.8 µM, hits give high values, 0% DMSO, 100% Δ7-dafachronic acid

SMILES | activation
COc1ccc(-c2cc(=O)oc3cc(OCC(=O)N[C@@H](Cc4c[nH]c5ccccc45)C(=O)O)ccc23)cc1 | 4.41% (inactive)
O=C1CCCCN1CCCC(=O)N1CCCC(Nc2ccc(F)cc2)C1 (configuration not stated) | -0.38% (inactive)
Brc1ccc(-c2noc(-c3ccccc3)n2)o1 | 7.04% (active)
O=C1CC[C@@H](COc2ccc3[nH]cc(-c4ccccc4)c3c2-c2ccccc2)N1 | -1.8% (inactive)
Cc1ccc(Cn2cc(COC(=O)N(C)Cc3ccccc3)nn2)cc1 | -1.15% (inactive)
O=C(NCCCn1ccnc1)c1cc(Br)c(Br)s1 | -2.07% (inactive)
COC(=O)[C@]12C[C@H](CC(=O)NCc3ccccc3)C(=O)N(CCC3=CCCCC3)C1=C[C@H](C(C)(C)C)O[C@@H]2C | 0.06% (inactive)
Cc1ccc(NC(=O)CN2CCc3ccccc3C2)cc1C | -0.52% (inactive)
Cn1c(=O)cc(SCC(=O)N2CCN(C(=O)c3ccco3)CC2)c2ccccc21 | -0.81% (inactive)
CC(=O)Nc1ccc(C(=O)CSc2nc3ccc(C)cc3[nH]2)cc1 | 4.98% (inactive)
O=C(Nc1ccc(Br)cc1)OCCN1C(=O)CCC12CCC(c1ccccc1)CC2 (configuration not stated) | -1.25% (inactive)
Cc1ccc(-n2nc(N)c3c(=O)oc(N(C)C)nc32)cc1 | 0.85% (inactive)
COC(=O)c1cc(C(=O)OC)cc(N2C(=O)CC(N3CCN(c4ccccc4)CC3)C2=O)c1 (configuration not stated) | 0.25% (inactive)
O=C(N1CCOCC1)N(Cc1ccccc1)c1ccccn1 | -1.16% (inactive)
COc1cc2ccccc2cc1C(=O)Nc1ccccc1C | 10.1% (active)
CN[C@H]1C[C@H]2c3[nH]c4c(-c5ccccc5)cccc4c3CCN2C(=O)[C@H]1[C@H](C)O | 0.81% (inactive)
COc1ccc(OCc2cc(C(=O)N3CCCC3)no2)c2ccccc12 | 10.3% (active)
COC(=O)[C@H](C(C)C)N1CCc2nnn(Cc3ccc(C)cc3)c2-c2ccccc2S1(=O)=O | -1.76% (inactive)
Cc1ccc(Cc2c(-c3ccc(C)cc3)nc3c4ccccc4ccn23)cc1 | 4.63% (inactive)
COc1cc(Cl)ccc1OCc1cc(C(=O)N2CC[C@@H]3CCCC[C@H]3C2)no1 | 1.66% (inactive)
CCc1ccc2oc(-c3ccc(N)cc3)nc2c1 | 11.8% (active)
CCOc1ccccc1Nc1nnc(SCC(=O)Nc2cc(C)on2)s1 | -3.24% (inactive)
CC(C)Oc1c(Br)cc(Br)cc1/C=N/NC(N)=S | -4.22% (inactive)

SMILES | activation
CCOC(=O)c1c(NC(=S)Nc2ccccc2)sc2c1CCN(C)C2 | 0.34% (inactive)
CCOC(=O)c1cc2ccccc2n1CC(=O)c1ccccc1 | 1.16% (inactive)
CC(C)Cc1oc(C(=O)O)cc1CN | 6.53% (active)
COc1ccc(CNC(=O)c2ccc3oc(C(C)C)nc3c2)cc1 | 6.74% (active)
COc1ccc([C@H]2OC(=O)C[C@H]2C(=O)N2CCN(c3ccccc3F)CC2)cc1OC | -0.81% (inactive)
COc1ccc(C)cc1NC(=O)CN1c2cccc3cccc(c23)S1(=O)=O | -2.24% (inactive)
COC(=O)C[C@@H]1CC[C@@H]2[C@H](COc3ccc(NC(=O)c4cccc(F)c4)cc3C(=O)N2C)O1 | -2.02% (inactive)
S=C1NC(c2ccccc2)=NCN1c1ccc(Br)cc1 | -0.59% (inactive)
Cc1cccc(/C(N)=N/OC(=O)c2ccccc2Cl)c1 | 10.8% (active)
COc1cccc(-c2nnc(SCCOc3ccc4c(C)cc(=O)oc4c3)o2)c1 | 0.05% (inactive)
FC(F)(F)c1nc(-c2ccccc2)ncc1-c1nnnn1-c1ccccc1 | -4.23% (inactive)
O=C(c1cc(-c2ccccc2O)on1)N1CCCC1 | 7.33% (active)
Cc1c(C(C)c2ccccc2O)[nH]c2ccccc12 (configuration not stated) | 5.82% (active)
CCn1c(SCC(=O)NCC2CCCO2)nc2ccccc21 (configuration not stated) | 1.17% (inactive)
COc1ccc(-c2cn3ccc(C)cc3n2)cc1 | 7.15% (active)
CC(C)[C@H]1COCCS(=O)(=O)N1Cc1ccccc1-c1cccc2c1sc1ccccc12 | 1.38% (inactive)
Fc1ccc(CNc2nc3ccccc3n3nnnc23)cc1 | 5.66% (active)
CCOc1ncccc1C(=O)OCC(=O)c1c[nH]c2ccccc12 | 4.68% (inactive)
Cc1cc(NC(=O)COc2ccccc2C#N)no1 | 3.78% (inactive)
O=C(c1c[nH]c2ccccc12)N1CCC(Oc2cccnc2)CC1 | 1.45% (inactive)
COC(=O)C1=C(C)N(Cc2cccc(C(F)(F)F)c2)C(=NCc2cccc(C(F)(F)F)c2)NC1c1ccccc1C(F)(F)F (configuration not stated) | -2.22% (inactive)
CCc1ccccc1NC(=O)c1ccc2c(c1)CCN2S(C)(=O)=O | -0.87% (inactive)
Cc1cc(C)c2nc(NC(=O)C3CCCO3)sc2c1 (configuration not stated) | 8.44% (active)

SMILES | activation
CCSc1ccccc1C(=O)NCc1ccc(OC)cc1 | -0.9% (inactive)
C=CS(=O)(=O)N(Cc1nnn(Cc2ccccc2)c1Br)[C@H](C(=O)OC)C(C)C | -3.12% (inactive)
CNS(=O)(=O)c1ccc(NC(=O)Nc2ccc3c(c2)OCO3)cc1 | 4.15% (inactive)
CC(=O)c1ccc(NC(=O)Cn2c(=O)oc3ccccc32)cc1 | -1.53% (inactive)
Cc1ccc(/C=N/NC(=O)c2sccc2OCc2ccc(F)cc2)cc1 | 0.06% (inactive)
O=C(COC(=O)c1ccccn1)Nc1cccc2ccccc12 | -0.09% (inactive)
O=C(NC(Cc1c[nH]c2ccccc12)C(=O)O)/C(=C/c1ccco1)NC(=O)c1ccccc1 (configuration not stated) | 6.62% (active)
COC(=O)C1[C@H]2SC(C)(C)C(C(=O)OC)N2C(=O)N1Cc1nc2ccccc2s1 (some centres not stated) | 0.45% (inactive)
Cc1cc2c(nc1C)CCCN2C | 1.19% (inactive)
CCN(C(=O)[C@@H](C1CC1)[C@@H](O)c1ccc2ccccc2c1)c1ccccc1 | -0.38% (inactive)
CC(C)c1ccc(/C=C2\NC(=O)NC2=O)cc1 | -2.26% (inactive)
Cc1ccc2nc(-c3ccccc3)c(CC3CCCCC3)n2c1 | 6.66% (active)
O=C(NS(=O)(=O)c1cccs1)[C@H]1O[C@@H](n2ccc(=O)[nH]c2=O)[C@H](O)[C@@H]1O | 1.29% (inactive)
C#CCN([C@H](C(=O)OC)C(C)CC)S(=O)(=O)c1ccccc1Br (some centres not stated) | -3.57% (inactive)
COc1ccc(N2CCN(C(=O)CNC(=O)c3ccc(C(C)(C)C)cc3)CC2)cc1 | -2.42% (inactive)
CC(C)C(=O)Nc1ccc2c(c1)oc1ccccc12 | 6.7% (active)
COc1ccc(/C=N/Nc2ncnc3sc4c(c23)CCCC4)cc1O | 2.31% (inactive)
COC(=O)C1(C)NC(c2ccccc2OC)C2C(=O)N(c3ccccc3)C(=O)C21 (configuration not stated) | -2.14% (inactive)
C=CCC[C@@H](Cc1ccc(F)cc1)C(=O)OC[C@H](Cc1c[nH]c2ccccc12)NC(=O)[C@@H](CC=C)CC(=O)N(CCO)Cc1ccccc1 | -2.25% (inactive)
Cc1cccc(NS(=O)(=O)c2cccc(C(=O)NNC(=O)c3ccccc3O)c2)c1 | -2.63% (inactive)
O=C(NCc1ccc(Cl)cc1)C1CCCN(c2nc3ccccc3o2)C1 (configuration not stated) | -2.71% (inactive)
Cc1ccccc1C(=O)Nc1ccccc1Sc1ccccc1 | -0.9% (inactive)
CCOc1cccc(C(=O)Nc2cnn(Cc3ccccc3)c2)c1 | -0.69% (inactive)

SMILES | activation
COC(=O)C1CN(CC(C)C)CCS(=O)(=O)N1Cc1ccc(F)cc1 (configuration not stated) | -1.55% (inactive)
Cc1cc(=O)[nH]c(SCC(=O)Nc2ccc(F)cc2F)n1 | -0.74% (inactive)
CN1CCCCC(NC(=O)C(C)(C)C)C1=O (configuration not stated) | -1.55% (inactive)
CCC(c1nc2ccccc2[nH]1)n1c(=O)c(-c2cccs2)nc2ccccc21 (configuration not stated) | -1.27% (inactive)
O=C(CSc1nc2ccccc2s1)NN=Cc1ccc(O)cc1O | -0.04% (inactive)
O=C(N1CCOCC1)N1CC[C@H]2[C@H](CCCN2Cc2ccc(F)cc2)C1 | 0.64% (inactive)
CCOc1ccc(C2c3[nH]c4ccccc4c3CCN2Cc2cn(CC)nc2C)cc1 (configuration not stated) | 6.76% (active)
CCC(=O)OCCCN1C(=O)CCC12CCC(c1ccccc1)CC2 (configuration not stated) | -1.9% (inactive)
N#Cc1c(NC(=O)c2ccc(N3CCOCC3)c([N+](=O)[O-])c2)sc2c1CCCC2 | -0.5% (inactive)
Cc1c(C(=O)NC2CCCCC2)oc2ccccc12 | -0.82% (inactive)
C[C@@H]1CN([C@@H](C)CO)C(=O)c2cccc(NC(=O)Nc3cccc4ccccc34)c2O[C@H]1CN(C)S(=O)(=O)c1ccccc1F | -1.14% (inactive)
C/C(=N\NC(=S)Nc1ccc(C)cc1)c1cc2ccccc2o1 | -0.69% (inactive)
CN(CCO)c1ccc(/C=N/Nc2nncc3ccccc23)cc1 | 5.57% (inactive)
CCCCOCC1CN(CCCC)S(=O)(=O)c2c(Oc3ccc(F)cc3)cccc2O1 (configuration not stated) | -1.09% (inactive)
CN(C(=O)CSc1nnc(Nc2ccccc2)s1)C1CCS(=O)(=O)C1 (configuration not stated) | -0.76% (inactive)
Cc1ccc(-c2cn3cc([N+](=O)[O-])ccc3n2)cc1 | 7.66% (active)
C=CC1=CCN(S(=O)(=O)C(C)(C)C)[C@@H]1CCO | -0.05% (inactive)
CN[C@H]1C[C@H]2c3cc(N4CCOCC4)ccc3CCN2C[C@H]1[C@H](C)O | 0.66% (inactive)
Cn1c(CNc2nc(-c3ccccc3)cs2)nnc1SCC(=O)c1ccccc1 | -0.8% (inactive)
COC(=O)[C@H](C(C)C)N(CCc1cn(Cc2ccccc2)nn1)S(=O)(=O)c1ccc(F)cc1Br | -3.41% (inactive)
Cn1c(SCc2nc3ccccc3s2)nnc1-c1ccc2c(c1)OCO2 | 3.52% (inactive)
Cc1cccc(NC(=S)NC(=O)c2ccc(Br)o2)c1 | 6.48% (active)
CCOc1ccc(NC(=O)CSc2ncnc3c2sc2ccccc23)cc1 | 2.39% (inactive)
